Assay results from paper PMC4336329 (PLoS ONE, 2015).
Out of some 310,000 compounds screened, about 14,000 (4.5%) showed an effect of 50% or more. Effects have a minus sign here. The sample as a whole holds a higher share of strong results than the screen did.

Target: human ether-à-go-go-related gene (hERG) potassium channel (human, UniProt Q12809)
Assay: primary screen, population patch clamp on CHO cells stably expressing hERG; higher = less effect of the substance
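Note: peak tail current of the secondary pulse compared with the same well before compound.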

Chain of human ether-à-go-go-related gene (hERG) potassium channel (Q12809 whole entry, looked up): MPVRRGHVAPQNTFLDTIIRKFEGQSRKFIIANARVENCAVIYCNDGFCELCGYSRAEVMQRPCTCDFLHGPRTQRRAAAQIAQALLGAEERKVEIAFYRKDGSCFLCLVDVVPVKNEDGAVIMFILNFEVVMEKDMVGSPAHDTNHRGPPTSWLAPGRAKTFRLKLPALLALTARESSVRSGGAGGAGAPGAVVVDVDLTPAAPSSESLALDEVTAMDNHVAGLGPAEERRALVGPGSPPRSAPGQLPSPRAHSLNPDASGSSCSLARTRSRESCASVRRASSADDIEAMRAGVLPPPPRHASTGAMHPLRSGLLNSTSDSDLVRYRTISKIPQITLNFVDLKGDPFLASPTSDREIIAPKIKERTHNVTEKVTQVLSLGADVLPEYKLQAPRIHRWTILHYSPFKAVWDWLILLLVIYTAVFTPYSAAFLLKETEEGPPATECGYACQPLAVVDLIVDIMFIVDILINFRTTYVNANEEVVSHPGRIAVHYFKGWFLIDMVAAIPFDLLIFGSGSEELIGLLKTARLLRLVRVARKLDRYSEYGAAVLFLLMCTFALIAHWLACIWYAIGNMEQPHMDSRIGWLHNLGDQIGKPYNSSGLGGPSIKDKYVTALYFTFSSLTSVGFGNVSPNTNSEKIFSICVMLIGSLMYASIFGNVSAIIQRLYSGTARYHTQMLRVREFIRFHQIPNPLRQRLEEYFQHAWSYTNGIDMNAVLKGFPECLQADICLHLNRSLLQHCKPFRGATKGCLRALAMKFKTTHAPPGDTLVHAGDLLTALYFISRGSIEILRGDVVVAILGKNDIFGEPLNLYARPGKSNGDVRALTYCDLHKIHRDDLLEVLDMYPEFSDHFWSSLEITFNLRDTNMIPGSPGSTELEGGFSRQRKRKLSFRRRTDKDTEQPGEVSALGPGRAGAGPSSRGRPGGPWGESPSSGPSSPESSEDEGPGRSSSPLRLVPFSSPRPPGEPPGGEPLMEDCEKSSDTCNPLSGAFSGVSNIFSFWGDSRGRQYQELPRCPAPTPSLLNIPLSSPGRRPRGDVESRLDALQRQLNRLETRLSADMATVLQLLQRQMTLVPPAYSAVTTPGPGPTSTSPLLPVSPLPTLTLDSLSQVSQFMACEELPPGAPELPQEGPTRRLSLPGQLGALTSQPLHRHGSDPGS

Compound | hERG current change (%, negative = inhibition) at 10uM [%]
C[C@H](NCCc1ccc(O)cc1)[C@H](O)c1ccc(O)cc1.Cl | 6.27
CC(C)c1csc(CN2CCN(Cc3ccc(F)c(F)c3)C(CCO)C2)n1 (stereo not drawn) | -19.3
Cc1csc(SCC(=O)Nc2sccc2C#N)n1 | -0.612
CN1CCN(C(=O)/C(=C\c2ccc3c(c2)OCO3)NC(=O)c2cccs2)CC1 | -76.8
COc1cc(C2C(C#N)=C(N)Oc3c2c(-c2ccccc2)nn3-c2ccccc2)cc(OC)c1OC (stereo not drawn) | -65
O=C(CN1C(=O)CCOc2ccccc21)Nc1ccc(Cl)c(S(=O)(=O)N2CCOCC2)c1 | -7.44
NC(=O)c1ccsc1NC(=O)CCS(=O)(=O)c1ccc(F)cc1 | -2.69
O=C(OCc1ccc(Br)cc1)c1cccnc1 | -5.96
CS(=O)(=O)c1ccc2nc(NC(=O)CN3CCN(Cc4ccccc4)CC3)sc2c1 | -39.8
O=C(NCCc1nc2ccccc2[nH]1)c1ccc(Cl)c([N+](=O)[O-])c1 | -56.2
CCC/C(=N\NC(=O)c1cccc(C)c1)c1ccccc1 | 2.17
COc1ccc(-c2csc(N(Cc3ccco3)C(=O)c3cccs3)n2)cc1 | -3.17
O=C(O)CCCCCNC(=O)CCn1cnc2ccccc2c1=O | 5.02
Cc1c(C)n(C)c2ccc(C(=O)NCCCN3CCN(C)CC3)cc12 | 14.9
C=CCn1c(SC)nc2sc3c(c2c1=O)CCc1ccccc1-3 | 10.3
CCN(CC)S(=O)(=O)c1ccc(C(=O)OCC(=O)N2CCN(C(=O)c3ccco3)CC2)cc1 | -37.2
O=C(Nc1nccs1)C1CCCN(S(=O)(=O)c2cccc3cccnc23)C1 (stereo not drawn) | -3.72
O=C(c1ccc(Cl)c(S(=O)(=O)N2CCCCCC2)c1)N1CCN(c2ccccn2)CC1 | -63.6
S=c1[nH]nc(-c2ccccc2)n1/N=C/c1c[nH]c2ccccc12 | 12.1
CCc1nc(Nc2ccc(O)cc2)c2oc3ccccc3c2n1.Cl | -13.6
CC(C)C[C@@H](C(=O)NC1CCN(Cc2ccccc2)CC1)N1C(=O)N2CCc3c([nH]c4ccccc34)[C@@]2(C)C1=O | -53.2
CCOC(=O)C1CCCN(c2c(N3CCC(N4CCCCC4)CC3)c(=O)c2=O)C1 (stereo not drawn) | -0.665
NC(=O)CCCn1c(C(=O)c2ccc(Cl)cc2)c2ccc([N+](=O)[O-])cc2[n+]1[O-] | -74.1

Compound | hERG current change (%, negative = inhibition) at 10uM [%]
COc1ccc(C)cc1NC(=O)C(NCC(O)c1ccccc1)c1ccccc1.O=C(O)C(=O)O (stereo not drawn) | -21.7
Cc1nn(C)cc1C1C(C#N)=C(N)N(c2ccc(F)c([N+](=O)[O-])c2)C2=C1C(=O)CCC2 (stereo not drawn) | 11
COc1cccc(/C=N/NC(=O)CN2CC(c3ccccc3)CC2=O)c1O (stereo not drawn) | -9.13
C=CCN1C(=O)c2ccc(C(=O)N(C)CC(=O)Nc3c(C)cccc3C)cc2C1=O | 15.4
CC1CCCN(C(=O)COC(=O)CNC(=O)c2ccc(Br)cc2)C1 (stereo not drawn) | -8.3
CCOc1cc(CNCCN(C)C)c(Cl)cc1OCC(=O)NCCc1ccccc1.Cl | -10.8
Cc1ccc2[nH]c3c(c2c1)SC(C)(C)CC3=O | 3.75
O=C(CN1C(=O)CC(c2ccco2)Sc2ccccc21)Nc1ccccc1F (stereo not drawn) | -39.3
Cc1ccccc1/C=C1\SC(=S)N(/N=C/c2cc([N+](=O)[O-])ccc2O)C1=O | 8.13
Nc1ccccc1Nc1ccncc1[N+](=O)[O-] | 20
O=C(N=Nc1c(O)[nH]c2ccccc12)c1ccc2c(c1)OCO2 | 6.09
O=C(O)CCC(=O)NC1CCCCC1 | 6.89
CCN(CC)S(=O)(=O)c1ccc(C)c(NC(=O)CN2CCN(C)CC2)c1.O=C(O)C(=O)O | -12.4
COCCNC(=S)N/N=C(\C)c1ccc(-n2ccnc2)cc1 | -66.2
Cc1cccc(-c2nc(CSCC(=O)N3CCN(c4ccccn4)CC3)c(C)o2)c1 | -41.2
CSc1cccc(CN2CCN(Cc3ccc(F)c(F)c3)C(CCO)C2)c1 (stereo not drawn) | -69.5
CSc1cccc(NC(=O)C2C3C=CC4(O3)C2C(=O)N(CCN2CCOCC2)C4C(=O)NC2CCCCC2)c1 (stereo not drawn) | 9.21
CC1(C)CC(O)CC(C)(C)N1CC(O)COCc1ccccc1 (stereo not drawn) | 11.7
O=C(CCCCCl)Nc1c2c(nc3ccccc13)CCC2 | -23.6
N#C/C(=C\c1c(F)cccc1Cl)S(=O)(=O)c1ccccn1 | 3.15
COC(=O)CSc1nnc(CNc2ccc(F)cc2)o1 | 14.5
CN1C(C(=O)NCCc2cccs2)CC2Cn3c(nc4cc5ccccc5cc43)C21 (stereo not drawn) | -65.9
CCN(CC)CCOC(=O)C(c1ccccc1)c1ccccc1.Cl | -52.2

Compound | hERG current change (%, negative = inhibition) at 10uM [%]
Cc1cc2cc(CCNC(=O)CC(C)(C)C)c(=O)[nH]c2cc1C | 7.53
O=C(COc1ccc(F)cc1)Nc1cc(S(=O)(=O)N2CCCCC2)ccc1N1CCCCC1 | 9.98
Cc1ccc2nc(-c3ccc(N4C(=NC(=O)CCC(=O)O)SC5CS(=O)(=O)CC54)cc3)sc2c1 (stereo not drawn) | -19.3
COc1cc(C(=O)OCCC(C)C)cc(OC)c1O | -1.55
COc1ccc(NC(=O)CSc2nnc(CNC(=O)COc3ccc(Cl)cc3)o2)c(OC)c1 | -12.9
CC(=O)c1ccc(N2CCN(CC(=O)N(C3CC3)C3CCS(=O)(=O)C3)CC2)c(F)c1 (stereo not drawn) | -12
Cc1c(OC(C)C(=O)NC2CC(C)(C)NC(C)(C)C2)ccc2c3c(c(=O)oc12)CCC3 (stereo not drawn) | 12.5
O=C(NNC(=O)c1ccccc1-n1cccc1)c1ccccc1 | -18.3
COc1ccc(C[C@H]2CN3C(=NC[C@@H]3Cc3ccccc3)N2CCNC(=O)c2ccc(C)c(Br)c2)cc1 | -74
CCc1nnc(NC(=O)CN2C(=O)c3ccccc3S2(=O)=O)s1 | 10.7
CN(C)NC1=CC(=[N+]2CCCC2)CC(C)(C)C1.[I-] | 14.6
Cc1ccc(OCC(=O)NCCN2CCN(C(=O)COc3ccc(C)cc3)CC2)cc1 | -65.9
CCOc1ccc([N+](=O)[O-])cc1CNCCc1ccccc1.Cl | -45.5
CN1CCN(Cc2nc3ccccc3c(=O)n2Cc2nc(-c3ccc4ccccc4c3)cs2)CC1 | -6.55
OCC1(Cc2ccc(F)cc2)CCCN(Cc2ccc(F)cc2Cl)C1 (stereo not drawn) | -2.59
COc1ccc(-c2nc(SC(CC(=O)NCCN3CCOCC3)c3cccs3)n[nH]2)cc1 (stereo not drawn) | 1.08
CCCCN(CC)CCNC(=O)c1cc2c(C)nc3ccccc3c2o1 | -53.5
O=C(CCCOc1ccc(Cl)cc1Cl)N/N=C/c1cccc([N+](=O)[O-])c1 | 9.56
CCCN(C(=O)c1ccccc1Cc1ccccc1)C1CCS(=O)(=O)C1 (stereo not drawn) | -0.454
COc1ccc(C2NC(C(=O)O)CS2)cc1COCC(F)(F)F (stereo not drawn) | 3.38
CCCN=Cc1c(CCC)[nH]n(-c2nc3ccccc3s2)c1=O | -66.9
CC(=O)O.Cc1ccc(C2C(C(=O)c3cccs3)=C(O)C(=O)N2c2ccc(S(N)(=O)=O)cc2)cc1 (stereo not drawn) | 16.5
O=C(Nc1ccc(C(=O)O)cc1)/C(=C\c1ccccc1)NC(=O)c1ccc(Br)cc1 | 7.33

Compound | hERG current change (%, negative = inhibition) at 10uM [%]
CCN(CC)CCn1c(OC)cc(=O)[nH]c1=O | 17.6
Cc1ccc(C)c(N2CCN(C(=O)c3ccc(CS(=O)Cc4cccc(Cl)c4)o3)CC2)c1 (stereo not drawn) | -6.6
Cc1cc(Nc2ccc(N3CCOCC3)cc2)c2cccc(C)c2n1.Cl | -56.6
O=C(O)CC(c1cccc(C(F)(F)F)c1)N1CCS(=O)(=O)CC1 (stereo not drawn) | 2.42
Cc1cccc2cc(-c3nc4c(C)cccn4c3NCc3ccco3)c(=O)[nH]c12 | -11.5
Cc1ccc(C)c(N2CCN(CC(=O)Nc3ccc([N+](=O)[O-])cc3C(=O)Nc3ccccc3F)CC2)c1 | -18
COc1cc(Cl)ccc1NC(=O)COc1ccccc1C(=O)N1CCN(c2ccc(O)cc2)CC1 | -53.9
Cc1c(C(=O)NC(C)c2ccncc2)oc2ccccc12 (stereo not drawn) | -29.7
CCN(CC)CCNC(=O)c1sc2ncn(CC(=O)Nc3ccc(C)c(Cl)c3)c(=O)c2c1C | -51.8
O=C(CCC(=O)N1CCN(c2ccccc2F)CC1)c1ccc(F)cc1 | -35.4
O=C(Nc1ccc(O)cc1C(=O)O)c1ccc2c(c1)C(=O)N(Cc1ccco1)C2=O | -16.8
C=C(C)C(=O)Nc1cccc(C2=NOC3(C2)C[C@@H](C(N)=O)N(C(=O)c2cc([N+](=O)[O-])cc([N+](=O)[O-])c2C)C3)c1 (stereo partly drawn) | 1.96
NC(=O)c1ccc(NC(=O)CSc2nnc(-c3ccc4c(c3)OCO4)o2)cc1 | 2.05
CCOC(=O)c1ccc(NC(=O)N(CC)CC)cc1 | 4.46
CC(=O)Nc1ccc(SC[C@H](c2ccccc2)N2CCN(CCc3ccccc3)CCC2=O)cc1 | -75.1
O=[N+]([O-])c1ccccc1/C=N\N1CCN(Cc2ccccc2Cl)CC1 | 9.77
O=C1CN(C(=O)c2cccc(F)c2)C(c2ccc(F)cc2)c2cc(F)ccc2N1 (stereo not drawn) | -15.4
N#CC1=C(SCc2ccc(C#N)cc2)N=C(N)C(c2nc(-c3ccccc3)cs2)C12CCCCC2 (stereo not drawn) | 12.3
CN1CC=C(/C=C/c2ccc(-c3ccccc3)cc2)CC1.Cl | -50.1
CC(=O)N(CCC(Cc1ccccc1)c1ccc2c(c1)OCO2)Cc1ccccc1F (stereo not drawn) | 7.53
O=C(c1ccc(-n2cncn2)c([N+](=O)[O-])c1)N1CCN(c2cccc(Cl)c2)CC1 | -68.5
